Assay results taken from the supplement of paper PMC10849652.
The full data set covers some 8,800 targets. This sample favours those with a hit. About 0.5% of all pairs of compound and target were hits. A number with no mark means an inactive call.

Experiments:
Assay in all cases: log2 fold change, soluble protein after heating vs DMSO (PISA); higher = thermal stabilisation; K562 lysate, 10 uM; active = over 0.2 and 3.5 SD of the protein, either way, in both replicates (recomputed)
[1] = compound: CS(=O)(=O)CCNCc1ccc(-c2ccc3ncnc(Nc4ccc(OCc5cccc(F)c5)c(Cl)c4)c3c2)o1 [lapatinib]
Summary of the method: (§1)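 Log-two fold change in thermal stability relative to solvent controls is reported from duplicates. For each sample, crude K562 extract from dounce-homogenised pellets in PBS pH 7.4 with 1 mM MgCl2, at 1 mg/mL protein, was treated with 10 μM compound for 30 min. Aliquots heated for 3 min across 48°C-58°C were pooled, brought to 0.5% NP-40 at 4°C and cleared at 21,000xg for 90 min. The supernatant was quantified by TMTpro 16plex LC-MS/MS with channel sums equalised.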

[2] = compound: CS(=O)(=O)N1CCN(Cc2cc3nc(-c4cccc5[nH]ncc45)nc(N4CCOCC4)c3s2)CC1 [pictilisib]
Summary of the method: as §1

[3] = compound: C[C@@H](Oc1cc(-c2cnn(C3CCNCC3)c2)cnc1N)c1c(Cl)ccc(F)c1Cl [crizotinib]
Summary of the method: as §1

[4] = compound: C[C@H](C1=CC=C(C=C1)C(=O)NC2=C3C=CNC3=NC=C2)N
Summary of the method: as §1

[5] = compound: C[C@H](Nc1ncnc2nc[nH]c12)c1cc2cccc(Cl)c2c(=O)n1-c1ccccc1 [duvelisib]
Summary of the method: as §1

[6] = compound: Cc1cc(Nc2cc(CN3CCOCC3)c3nc(C)c(Cc4ccc(Cl)cc4F)n3n2)n[nH]1 [gandotinib]
Summary of the method: as §1

[7] = compound: Cc1cc(Nc2cc(N3CCN(C)CC3)nc(Sc3ccc(NC(=O)C4CC4)cc3)n2)n[nH]1 [tozasertib]
Summary of the method: as §1

[8] = compound: Cc1ccc(-n2nc(C(C)(C)C)cc2NC(=O)Nc2ccc(OCCN3CCOCC3)c3ccccc23)cc1 [doramapimod]
Summary of the method: as §1

[9] = compound: Cc1ccc(NC(=O)c2ccc(CN3CC[C@H](N(C)C)C3)c(C(F)(F)F)c2)cc1Nc1nccc(-c2cncnc2)n1 [bafetinib]
Summary of the method: as §1

[10] = compound: Cc1cccc(CC(=O)N2CCc3c2ccc(-c2cn(C)c4ncnc(N)c24)c3F)n1
Summary of the method: as §1

UniProt P10124, sequence (P10124 whole entry, looked up): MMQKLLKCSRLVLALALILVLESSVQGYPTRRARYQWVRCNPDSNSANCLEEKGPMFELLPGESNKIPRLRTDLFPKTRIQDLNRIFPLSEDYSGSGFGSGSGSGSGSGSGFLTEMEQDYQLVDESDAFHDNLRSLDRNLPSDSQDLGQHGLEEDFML
UniProt Q96EX1, sequence (Q96EX1 whole entry, looked up): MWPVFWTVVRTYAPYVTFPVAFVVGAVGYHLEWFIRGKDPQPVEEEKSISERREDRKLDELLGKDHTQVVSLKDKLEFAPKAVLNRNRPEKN
UniProt Q9UL54, sequence (Q9UL54 whole entry, looked up): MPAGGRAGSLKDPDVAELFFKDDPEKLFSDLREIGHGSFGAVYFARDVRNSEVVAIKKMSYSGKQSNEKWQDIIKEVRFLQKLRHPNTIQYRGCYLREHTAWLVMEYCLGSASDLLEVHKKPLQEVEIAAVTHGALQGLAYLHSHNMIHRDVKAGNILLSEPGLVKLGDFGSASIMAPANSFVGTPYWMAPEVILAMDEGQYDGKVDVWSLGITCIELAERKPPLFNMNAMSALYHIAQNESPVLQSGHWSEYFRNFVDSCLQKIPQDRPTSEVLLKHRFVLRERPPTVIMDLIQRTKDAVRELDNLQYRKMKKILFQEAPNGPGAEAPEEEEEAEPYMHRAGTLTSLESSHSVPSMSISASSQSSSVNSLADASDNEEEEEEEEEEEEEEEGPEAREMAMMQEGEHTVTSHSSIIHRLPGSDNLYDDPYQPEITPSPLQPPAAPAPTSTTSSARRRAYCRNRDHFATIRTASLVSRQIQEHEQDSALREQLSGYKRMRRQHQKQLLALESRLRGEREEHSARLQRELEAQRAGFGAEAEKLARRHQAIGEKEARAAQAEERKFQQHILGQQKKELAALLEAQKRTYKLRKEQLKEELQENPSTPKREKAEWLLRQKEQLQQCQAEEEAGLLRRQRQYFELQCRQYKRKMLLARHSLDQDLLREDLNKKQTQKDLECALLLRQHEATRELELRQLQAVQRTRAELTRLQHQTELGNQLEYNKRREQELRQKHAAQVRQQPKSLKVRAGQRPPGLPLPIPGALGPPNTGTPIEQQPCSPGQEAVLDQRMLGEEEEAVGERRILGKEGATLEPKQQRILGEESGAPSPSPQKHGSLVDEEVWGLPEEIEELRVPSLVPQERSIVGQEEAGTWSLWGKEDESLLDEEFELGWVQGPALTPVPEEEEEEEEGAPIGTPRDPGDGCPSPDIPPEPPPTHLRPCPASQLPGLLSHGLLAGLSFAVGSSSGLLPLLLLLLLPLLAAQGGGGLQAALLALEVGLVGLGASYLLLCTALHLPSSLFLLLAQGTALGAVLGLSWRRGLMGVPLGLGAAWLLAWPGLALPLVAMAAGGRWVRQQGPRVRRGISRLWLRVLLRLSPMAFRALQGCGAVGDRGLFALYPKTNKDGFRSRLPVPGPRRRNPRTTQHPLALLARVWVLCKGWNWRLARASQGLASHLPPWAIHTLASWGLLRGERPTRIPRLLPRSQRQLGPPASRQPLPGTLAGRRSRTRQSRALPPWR
UniProt Q9P289, sequence (Q9P289 whole entry, looked up): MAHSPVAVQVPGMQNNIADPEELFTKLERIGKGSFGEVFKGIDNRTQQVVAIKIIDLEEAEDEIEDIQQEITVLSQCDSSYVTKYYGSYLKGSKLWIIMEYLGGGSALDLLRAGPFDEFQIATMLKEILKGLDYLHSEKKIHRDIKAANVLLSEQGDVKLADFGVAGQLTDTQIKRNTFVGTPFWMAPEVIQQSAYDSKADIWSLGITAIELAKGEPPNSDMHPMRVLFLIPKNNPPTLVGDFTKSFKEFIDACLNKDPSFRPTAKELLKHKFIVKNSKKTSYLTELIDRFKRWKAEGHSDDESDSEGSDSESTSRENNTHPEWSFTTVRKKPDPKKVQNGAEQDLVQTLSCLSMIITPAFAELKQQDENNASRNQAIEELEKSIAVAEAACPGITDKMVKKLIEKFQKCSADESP
UniProt P52630, sequence (P52630 whole entry, looked up): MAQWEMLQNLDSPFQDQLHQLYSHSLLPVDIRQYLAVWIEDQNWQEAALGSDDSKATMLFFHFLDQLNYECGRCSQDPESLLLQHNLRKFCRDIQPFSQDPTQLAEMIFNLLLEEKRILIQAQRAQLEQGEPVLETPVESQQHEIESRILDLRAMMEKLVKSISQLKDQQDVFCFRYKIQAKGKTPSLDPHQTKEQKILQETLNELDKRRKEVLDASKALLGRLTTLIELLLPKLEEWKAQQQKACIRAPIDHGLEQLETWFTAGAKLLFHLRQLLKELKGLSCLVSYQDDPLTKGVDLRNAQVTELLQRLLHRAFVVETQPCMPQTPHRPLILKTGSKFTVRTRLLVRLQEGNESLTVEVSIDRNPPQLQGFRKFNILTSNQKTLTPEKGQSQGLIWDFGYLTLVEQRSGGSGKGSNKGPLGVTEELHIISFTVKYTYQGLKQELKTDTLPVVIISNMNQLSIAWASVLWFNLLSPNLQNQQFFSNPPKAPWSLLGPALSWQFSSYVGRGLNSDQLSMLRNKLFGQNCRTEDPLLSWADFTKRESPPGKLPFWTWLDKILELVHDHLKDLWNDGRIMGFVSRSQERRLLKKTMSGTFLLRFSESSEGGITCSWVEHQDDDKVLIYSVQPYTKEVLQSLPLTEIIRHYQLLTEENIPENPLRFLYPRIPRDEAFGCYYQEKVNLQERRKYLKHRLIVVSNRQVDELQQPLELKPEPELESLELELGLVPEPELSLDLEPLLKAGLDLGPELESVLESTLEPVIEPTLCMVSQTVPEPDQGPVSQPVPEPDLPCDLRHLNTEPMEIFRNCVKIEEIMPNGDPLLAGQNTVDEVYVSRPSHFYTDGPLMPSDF
UniProt P08047, sequence (P08047 whole entry, looked up): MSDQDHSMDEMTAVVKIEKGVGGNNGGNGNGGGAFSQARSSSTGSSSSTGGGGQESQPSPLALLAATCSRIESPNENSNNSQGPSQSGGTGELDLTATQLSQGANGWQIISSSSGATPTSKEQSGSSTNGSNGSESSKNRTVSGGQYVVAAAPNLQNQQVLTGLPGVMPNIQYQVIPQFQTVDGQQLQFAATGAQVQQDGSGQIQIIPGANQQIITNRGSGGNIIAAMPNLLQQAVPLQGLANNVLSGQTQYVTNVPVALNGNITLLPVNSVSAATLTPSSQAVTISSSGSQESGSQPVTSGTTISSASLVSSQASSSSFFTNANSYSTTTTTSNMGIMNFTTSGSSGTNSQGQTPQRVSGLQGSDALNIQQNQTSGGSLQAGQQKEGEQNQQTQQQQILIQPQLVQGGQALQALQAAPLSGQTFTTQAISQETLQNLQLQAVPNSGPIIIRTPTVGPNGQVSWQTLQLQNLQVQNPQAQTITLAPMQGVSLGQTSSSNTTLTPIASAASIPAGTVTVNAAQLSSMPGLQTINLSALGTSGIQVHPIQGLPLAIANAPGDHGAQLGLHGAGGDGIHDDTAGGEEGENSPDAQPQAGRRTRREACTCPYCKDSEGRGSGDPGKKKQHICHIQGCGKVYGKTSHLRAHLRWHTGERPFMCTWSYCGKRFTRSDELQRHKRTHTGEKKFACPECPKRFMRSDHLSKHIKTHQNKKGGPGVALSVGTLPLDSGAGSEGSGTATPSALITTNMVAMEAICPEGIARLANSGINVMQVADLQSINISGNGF
UniProt Q8N1F8, sequence (Q8N1F8 whole entry, looked up): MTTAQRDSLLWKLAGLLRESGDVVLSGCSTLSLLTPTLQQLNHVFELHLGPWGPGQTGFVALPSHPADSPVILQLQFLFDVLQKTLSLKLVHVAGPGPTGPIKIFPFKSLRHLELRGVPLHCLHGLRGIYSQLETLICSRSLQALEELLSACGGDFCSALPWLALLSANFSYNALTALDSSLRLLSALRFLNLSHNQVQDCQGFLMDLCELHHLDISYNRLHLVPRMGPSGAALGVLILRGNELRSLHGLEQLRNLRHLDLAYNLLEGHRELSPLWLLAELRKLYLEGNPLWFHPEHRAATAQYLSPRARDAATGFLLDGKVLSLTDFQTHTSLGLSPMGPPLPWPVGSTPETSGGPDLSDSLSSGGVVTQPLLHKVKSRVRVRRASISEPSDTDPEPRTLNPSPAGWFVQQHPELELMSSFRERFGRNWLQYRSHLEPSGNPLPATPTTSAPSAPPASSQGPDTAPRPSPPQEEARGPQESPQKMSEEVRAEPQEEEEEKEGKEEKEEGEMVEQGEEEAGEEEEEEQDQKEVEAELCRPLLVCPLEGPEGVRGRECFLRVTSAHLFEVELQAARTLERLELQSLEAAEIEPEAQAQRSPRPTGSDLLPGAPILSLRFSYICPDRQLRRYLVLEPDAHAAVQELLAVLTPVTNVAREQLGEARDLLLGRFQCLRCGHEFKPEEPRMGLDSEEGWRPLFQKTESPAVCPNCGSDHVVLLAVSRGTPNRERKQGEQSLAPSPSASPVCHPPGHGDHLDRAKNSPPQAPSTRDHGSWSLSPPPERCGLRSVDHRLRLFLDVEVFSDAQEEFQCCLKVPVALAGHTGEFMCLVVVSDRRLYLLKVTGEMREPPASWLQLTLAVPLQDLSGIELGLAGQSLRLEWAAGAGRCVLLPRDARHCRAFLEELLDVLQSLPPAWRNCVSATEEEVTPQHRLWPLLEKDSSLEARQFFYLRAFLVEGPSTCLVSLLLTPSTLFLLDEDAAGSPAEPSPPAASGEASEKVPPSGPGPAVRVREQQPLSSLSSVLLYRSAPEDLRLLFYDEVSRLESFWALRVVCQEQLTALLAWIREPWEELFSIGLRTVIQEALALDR
UniProt O00506, sequence (O00506 whole entry, looked up): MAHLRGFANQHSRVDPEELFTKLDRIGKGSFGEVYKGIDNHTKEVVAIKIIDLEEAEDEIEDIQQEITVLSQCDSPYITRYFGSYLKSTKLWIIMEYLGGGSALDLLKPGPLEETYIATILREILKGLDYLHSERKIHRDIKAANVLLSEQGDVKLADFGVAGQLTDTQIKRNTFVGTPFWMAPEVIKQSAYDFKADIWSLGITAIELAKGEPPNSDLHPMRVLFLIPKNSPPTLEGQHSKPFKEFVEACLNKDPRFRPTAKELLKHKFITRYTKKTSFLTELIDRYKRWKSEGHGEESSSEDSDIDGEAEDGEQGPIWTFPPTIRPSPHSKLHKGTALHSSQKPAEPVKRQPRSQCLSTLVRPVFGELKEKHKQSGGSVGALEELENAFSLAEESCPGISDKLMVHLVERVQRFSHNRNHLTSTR

Row | Target | log2 fold change [1] | log2 fold change [2] | log2 fold change [3] | log2 fold change [4] | log2 fold change [5] | log2 fold change [6] | log2 fold change [7] | log2 fold change [8] | log2 fold change [9] | log2 fold change [10]
1 | TAF9 (UniProt Q16594) | -0.06 | -0.018 | -0.004 | 0.188 | 0.084 | -0.002 | 0.156 | 0.001 | 0.018 | -0.057
2 | SLC11A2 isoform 3 (UniProt P49281) | 0 | -0.014 | -0.004 | -0.052 | -0.025 | 0.033 | -0.08 | -0.018 | 0.035 | 0.036
3 | SPC25 (UniProt Q9HBM1) | 0.029 | 0.029 | 0.001 | -0.01 | -0.021 | -0.007 | -0.013 | -0.005 | -0.031 | 0.011
4 | SMN1 (UniProt Q16637) | 0.086 | 0.035 | -0.183 | -0.031 | 0.021 | -0.056 | 0.049 | 0.022 | 0.036 | 0.158
5 | SLC38A10 (UniProt Q9HBR0) | 0.006 | -0.069 | 0.009 | -0.136 | 0.018 | 0.068 | -0.061 | -0.087 | -0.044 | 0.091
6 | SSB (UniProt E7ERC4) | -0.151 | -0.15 | -0.103 | 1.41 (active) | 0.141 | -0.263 | -0.028 | 0.032 | -0.271 | -0.121
7 | TAOK2 (UniProt Q9UL54) | -0.049 | -0.054 | -0.081 | -0.136 | -0.002 | 0.07 | -0.026 | 0.046 | -0.004 | 0.261
8 | SLC25A44 (UniProt Q96H78) | -0.031 | -0.014 | -0.034 | -0.069 | 0.233 | 0.047 | -0.008 | -0.01 | -0.037 | 0.166
9 | SRGN (UniProt P10124) | 0.016 | -0.181 | -0.054 | -0.046 | 0.019 | -0.097 | 0.008 | -0.071 | -0.17 | 0.192
10 | SMARCAD1 isoform 2 (UniProt Q9H4L7) | -0.005 | -0.015 | -0.073 | -0.019 | -0.013 | -0.044 | 0.018 | 0.003 | -0.045 | 0.008
11 | STAT2 (UniProt P52630) | 0.005 | -0.024 | -0.146 | 0.008 | 0.004 | -0.082 | 0.047 | 0.037 | -0.078 | 0.093
12 | SNX6, A0A0A0MRI2 | -0.008 | 0.018 | -0.062 | 0.2 | 0.003 | -0.134 | 0.022 | -0.012 | -0.04 | -0.088
13 | SKA2 (UniProt Q8WVK7) | 0.005 | -0.004 | 0.027 | 0.048 | -0.004 | -0.029 | 0.048 | -0.09 | -0.017 | 0.009
14 | TAF1B (UniProt Q53T94) | 0.012 | 0.062 | -0.036 | -0.058 | 0.34 | -0.157 | 0.304 | 0.017 | -0.004 | 0.134
15 | SSU72 (UniProt Q9NP77) | -0.02 | 0.008 | -0.042 | -0.288 (active) | -0.004 | 0.134 | -0.074 | 0.057 | -0.052 | 0.166
16 | SP1 (UniProt P08047) | 0.077 | 0.009 | 0.022 | -0.024 | -0.063 | 0.056 | -0.049 | 0.095 | -0.027 | 0.031
17 | SFN (UniProt P31947) | 0.018 | 0.117 | 0.055 | 0.347 (active) | -0.029 | -0.043 | 0.006 | 0.019 | 0.047 | -0.117
18 | STK26 (UniProt Q9P289) | -0.011 | 0.024 | 0.007 | -0.003 | 0.005 | 0.061 | 0.005 | -0.036 | -0.015 | -0.004
19 | SSBP3 (UniProt Q9BWW4) | 0.039 | -0.158 | 0.018 | -0.014 | 0.019 | -0.019 | -0.041 | 0.014 | -0.06 | 0.029
20 | STK25 (UniProt O00506) | -0.058 | -0.041 | 0.008 | -0.036 | -0.055 | 0.18 | 0.033 | -0.081 | 0.001 | 0.005
21 | SMIM12 (UniProt Q96EX1) | 0.014 | 0.022 | -0.024 | 0.417 (active) | -0.061 | -0.191 | -0.009 | 0.077 | -0.083 | -0.153
22 | TADA3 (UniProt O75528) | -0.005 | 0.009 | 0.017 | -0.09 | -0.002 | 0.143 | 0.066 | 0.006 | -0.051 | 0.087
23 | SOX5 (UniProt P35711) | 0.137 | -0.019 | 0.006 | 0.007 | -0.073 | 0.06 | -0.017 | 0.026 | -0.235 | 0.007
24 | SRPK1 (UniProt Q96SB4) | -0.006 | 0.008 | -0.089 | 0.1 | 0.025 | 0.17 | -0.016 | 0.233 | -0.028 | -0.054
25 | SNW1 (UniProt Q13573) | 0.019 | -0.002 | 0.002 | 0.155 | -0.018 | -0.037 | -0.01 | -0.002 | -0.002 | -0.007
26 | SMAP2 (UniProt Q8WU79) | -0.017 | -0.164 | 0.102 | 0.031 | -0.008 | -0.008 | 0.054 | -0.019 | 0.051 | -0.032
27 | STK11IP (UniProt Q8N1F8) | 0.022 | 0.012 | -0.022 | 0.004 | -0.052 | -0.019 | -0.014 | 0.037 | -0.008 | 0.036
